Results on 40 compounds are retold here after PubChem BioAssay (NCATS).

Records with an inconclusive call do not appear. A call without a number means that no potency is given here. Active and inactive are the calls of the source. Calls come from the whole dose curve; as a rule, active = well fitted cell-killing curve with a large enough effect; inconclusive = small, poorly fitted or top-dose-only effect; inactive = flat fitted curve, though single readings scatter.

This experiment can be described thus: Cell Viability - LYMP2-008 (AID 980).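 Note: cells exposed to compound for 24 h at 37 °C; nearly all actives have a fitted effect of over 60% in size.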 To be noted: LYMP2-008 lymphoblastoid cell viability, qHTS; series mostly up to 92.2 µM. The source says: NIH Chemical Genomics Center [NCGC]
NIH Molecular Libraries Screening Centers Network [MLSCN]
National Institutes of Environmental Health Sciences [NIEHS]
National Toxicology Program [NTP]
We have developed a 1536-well cell-based assay for quantitative high throughput screening (qHTS) against a number of cell lines to determine in vitro cytotoxicity of small molecules. This particular assay uses a human lymphoblastoid cell line (LYMP2-008) purchased from Coriell Institute for Medical Research.
NCGC Assay Protocol Summary:
The CellTiter-Glo luminescent cell viability assay (Promega) is a homogeneous method to measure the number of viable cells in culture. The end point readout of this assay is based on quantitation of intracellular ATP, an indicator of metabolic activity, using the luciferase reaction. Luciferase catalyzes the oxidation of beetle Luciferin to oxyluciferin and light in the presence of ATP. The luminescent signal is proportional to amount of ATP present.
Using the CellTiter-Glo luminescent cell viability assay, the amount of cellular ATP was measured in the lymphoblastoid cell line with complete culture medium following compound treatment for 24 hours. The assay was performed in opaque white Kalypsys 1536-well plates. In the screen, tetraoctylammonium bromide was used as positive control. Library compounds were measured for their ability to cause acute toxicity in the cell line, as reflected by a decrease in intracellular ATP levels, in a concentration-dependent manner. […] AC50 values were determined from concentration-response data modeled with the standard Hill equation.
qHTS protocol for CellTiter Glo lymphoblastoid cellular assay
[Step] [Parameter] [Value] [Description]
1. Reagent; 5 uL; 2500 lymphoblastoid cells/well
2. Time; 5 hr; 37 C incubation
4. Controls; 23 nL; Tetraoctylammonium bromide 6.4pM to 92 uM
5. Time; 24 hr; 37 C incubation
6. Reagent; 5 uL; CellTiter Glo reagent
7. Time; 30 min; Room Temperature
8. Detection; Luminescence; Viewlux plate reader
Keywords: cell viability, cytotoxicity, lymphoblastoid cell line, luminescence, NTPHTS, NTPHTS_NCGC, NIEHS, DSSTox, MLSMR, MLSCN, NIH Roadmap, qHTS, NCGC
In the case of `CC(=O)CC(C)C`, the Potency entry is “inactive”. Take `CCCCCCCCN`: the Potency entry is “inactive”. As for `O=Cc1ccc(C(=O)O)cc1`, the Potency result was “inactive”. Consider `CC(C)(C)OCC1CO1` (stereo not given), for which the Potency result is “inactive”. In the case of `CC(C)N=C=NC(C)C`, the Potency entry was “inactive”.

On to `C=Cc1ccccn1`, for which the Potency result was “inactive”. As for `CC(=O)c1ccccn1`, the Potency entry is “inactive”.

In the case of `Cc1ccc(C)c(N)c1`, the Potency result was “inactive”. With `NC=O` the entry was “inactive”. With `C=CCCCCCCC=C` the entry was “inactive”; with `CC#N`, “inactive”; with `Nc1ccc([N+](=O)[O-])c(N)c1`, “inactive”. For the compound `C=CCOC(=O)COCCC(C)C`, the Potency result is “inactive”. On to `Cc1cc(C)c(N)cc1C`, for which the Potency entry was “inactive”. With `NS(=O)(=O)O` the entry was “inactive”; with `O=[N+]([O-])c1cccc(C(F)(F)F)c1`, “inactive”. Consider `COc1ccccc1[N+](=O)[O-]`, for which the Potency result is “inactive”.

Turning to `O=C1CCCCC1`, the Potency entry is “inactive”. For the compound `Clc1ccc(Cl)c(Cl)c1Cl`, the Potency result was “inactive”. Turning to `Cc1ccc(Cl)cc1`, the Potency result is “inactive”. In the case of `O=C(O)c1ccccc1[N+](=O)[O-]`, the Potency result was “inactive”. With `Cc1cc(C2(c3cc(C)c(O)cc3C)OS(=O)(=O)c3ccccc32)c(C)cc1O`, the Potency entry was “inactive”.

As for `CNC(=O)N(c1ccccc1)c1ccccc1`, the Potency entry is “inactive”. Regarding `CCOCCOCC`, the Potency entry is “inactive”. Under `C=C(C)C(=O)OCCCCCCCCCC` stands “inactive”. For `OCCO`, the Potency entry was “inactive”. With `CC(=O)c1ccccc1[N+](=O)[O-]` the entry was “inactive”; with `O=C1CCC(=O)O1`, “inactive”. For `CCCCCCC(=O)O`, the Potency result was “inactive”. Take `COc1ccc(OC)cc1`: the Potency entry was “inactive”. In the case of `CCc1ccccc1O`, the Potency entry is “inactive”. As to `O=C1OC(=O)c2c(Cl)c(Cl)c(Cl)c(Cl)c21`, the Potency entry was “inactive”. With `O=C(O)CCSSCCC(=O)O` the entry was “inactive”. Consider `CCCCC(=O)N(C)C`, for which the Potency entry is “inactive”.

With `Cc1ccccc1Br`, the Potency entry is “inactive”. Take `O=CNc1ccccc1`: the Potency result was “inactive”. Consider `CCC(O)C(C)(C)C` (stereo not given), for which the Potency result is “inactive”. With `C=Cc1ccccc1C=C`, the Potency entry is “inactive”.

For the compound `CCCC=O`, the Potency entry was “inactive”. Turning to `c1ccc2c(c1)ccc1ncccc12`, the Potency result is “inactive”.
